# Sampled rows, rich in hits. Any-hit rate of the full collection: about 2.9%.
# ATXN2 expr inh: reduces ATXN2 reporter expression in HEK-293 cells. AID 1745845. HEK-293 ATXN2-luciferase reporter, luminescence, 24 h. Potency, µM (doses to about 57 µM), actives largely listed as inhibitors. 360,000 compounds, 0.72% hits; also: nearly all actives have a fitted effect of over 55% in size
#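 ATXN2-luciferase reporter cells (luciferase flanked by upstream and downstream ATXN2 gene portions) were treated 24 h at 37 °C with compounds at up to 57 uM. SteadyGlo luminescence gave expression; GF-AFC fluorescence gave viability.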
# Nrf2 activator: activates Nrf2 signaling; AREc32 ARE-luciferase reporter (MCF7-derived line), luminescence, 24 h; Potency, µM (doses to about 46.1 µM), hits mostly activators; 410,000 compounds, 0.31% hits; AID 624171; also: nearly all actives have a fitted effect of over 65% in size
#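 Nrf2 activation is followed as ARE-luciferase induction in the AREc32 line after one day of compound treatment; luminescence is read with Steady-Glo.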
# S2 tox: reduces viability in counter-screen for ATXN expression inhibitors | S2 cells (HEK-293 line with an ATXN2-luciferase reporter) viability, CellTiter-Fluor protease fluorescence, 24 h | Potency, µM (top dose mostly 56.7 µM), most hits filed as cytotoxic | 400,000 compounds, 0.49% hits | AID 651635; also: nearly all actives have a fitted effect of over 40% in size
# Nrf2 inh: inhibitors of Nrf2 signaling; Potency, µM (top dose mostly 46 µM), most hits filed as inhibitors; A549 ARE-Fluc reporter, luciferase luminescence, 18-24 h; 360,000 compounds, 2.1% hits; AID 504444; also: nearly all actives have a fitted effect of over 60% in size
#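 Two sequential reads on A549 ARE_Fluc cells exposed to compound for 18-24 h: a CellTiter-Fluor fluorescence read for viability, then a luciferase luminescence read for Nrf2/ARE activity.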
# A549 viability: A549 cytotoxicity, counter-screen for Nrf2 inhibitors | Potency, µM (titrated, usually from 46 µM), most hits filed as inhibitors | AID 504648 | A549 ARE-Fluc cells, CellTiter-Fluor viability, 18-24 h | 390,000 compounds, 0.16% hits
#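 A549 ARE_Fluc cells in 5% FBS OPTI-MEM were exposed to compounds in concentration-response for 18-24 h at 37 deg C. Viability was read by CellTiter-Fluor fluorescence (Ex 405/Em 525) after 30 min, before the luciferase read.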
# Hits are given with their value; i = inactive; ? = inconclusive; nt = no result given; ! = not active in a repeat; [ ] = another dose, or the depositor's remark. Calls follow the shape of the dose curve; as a rule, active = well fitted curve in the direction sought with a large enough effect; inconclusive = small, poorly fitted or top-dose-only effect, or another doubt; inactive = no such curve, though single readings can be large; an effect the other way counts as inactive or inconclusive.
SMILES,ATXN2 expr inh,Nrf2 activator,S2 tox,Nrf2 inh,A549 viability
CN1C/C(=C/c2ccncc2)C(=O)/C(=C/c2ccncc2)C1,i,i,i,i,i
CCc1nc(NCc2ccccn2)c2oc3ccccc3c2n1,i,i,i,9.2µM,i
COc1ccc(C(=O)c2sc3nc4c(c(C(F)(F)F)c3c2N)CN(C(C)=O)CC4)cc1OC,?,i,nt,?,i
CCCN1CCN(C(=S)Nc2ccccc2C(F)(F)F)CC1,i,i,i,16µM,i
O=C(Nc1nc2ccc(F)cc2s1)c1nc(S(=O)(=O)Cc2ccccc2F)ncc1Cl,25.1µM,i,11.2µM,?,?
COC(=O)[C@@H]1C[C@@H](NC(=O)c2cccc3c(C)c(C)[nH]c23)CN1Cc1cccc2ccccc12,nt,nt,i,nt,nt
CC(C)(C)OC(=O)COc1cc(O)c2c(=O)cc(-c3ccccc3)oc2c1,i,i,i,?,i
N#C/C(=C/c1ccc(Sc2nc3ccccc3[nH]2)o1)c1cccc(Br)c1,?,i,?,16µM,?
Cc1cc(=O)[nH]c2nnc(SCC(=O)Nc3ccc(OC(F)(F)F)cc3)n12,nt,i,nt,nt,i
Cc1cc(C(=O)NC2CCCc3c2cnn3-c2ccc(C(C)(C)C)cc2)nn1C (stereo unspecified),i,i,i,2.6µM,i
COc1ccc(C2NC(c3ccc(OC)cc3)C(c3ccccc3)C(=O)C2c2ccccc2)cc1 (stereo unspecified),i,i,i,i,i
COc1ccccc1C(CCNCc1ccccc1)c1ccc(OC(C)C)cc1 (stereo unspecified),28µM,i,?,i,?
Cc1cccc(-n2nnnc2S(C)(=O)=O)c1,?,i,11.2µM,nt,?
COc1ccc(/C=N/NC(=O)c2nc(-c3ccccc3)n(-c3ccccc3)n2)c(O)c1,4µM,i,i,?,?
O=C(Nc1ccc2oc(-c3ccc4ccccc4c3)nc2c1)c1cc(Cl)ccc1Cl,nt,i,nt,i,i
O=C(CCNc1ccc(Cl)cc1)c1cccs1,i,?,?,i,i
CC1CCCCN1CCCNC(=O)c1ccc2c(c1)sc1nc(-c3ccc(F)cc3)cn12 (stereo unspecified),14µM,?,32µM,i,i
O=C(N/N=C/c1cccc(Oc2ccc([N+](=O)[O-])cc2[N+](=O)[O-])c1)c1cncc(Br)c1,i,?,i,13µM,?
Cn1cnc([N+](=O)[O-])c1Oc1cccc2ccccc12,?,i,?,i,i
CC(C)C[C@@H](COCc1cccc(C(F)(F)F)c1)N1CCN(C(=O)c2ccc(C(F)(F)F)cc2)CCC1=O,?,i,28µM,nt,nt
NC(=O)CSc1nnc(Cn2cnc3ccccc32)o1,i,i,i,i,i
Oc1cccc2cc(Nc3ccccc3)cnc12,7.1µM,i,?,nt,nt
N#Cc1c(NC(=O)CSc2ncnc3sccc23)oc(-c2ccco2)c1-c1ccco1,i,10µM,?,i,i
O=C(NCCc1ccccn1)c1cnn(-c2ncc3c(n2)-c2ccccc2CC3)c1C1CC1,nt,nt,i,nt,nt
Cc1cnc(C)c(-c2cccc3c2OC(CNC(=O)C[C@@H]2C[C@@H](C)NC(=S)N2)C3)n1 (stereo partly specified),nt,nt,i,nt,nt
SMILES,ATXN2 expr inh,Nrf2 activator,S2 tox,Nrf2 inh,A549 viability
Cn1nc(CC(=O)Nc2ccc(N3CCN(C(=O)OC(C)(C)C)CC3)cc2)c2ccccc2c1=O,i,i,i,10µM,i
CCc1ccc(-c2nc3c(=O)n(C)c(=O)nc-3n(CC)n2)cc1,nt,nt,nt,15µM,?
COc1cccc(-n2nnnc2S(C)(=O)=O)c1,?,?,28.2µM,10.3µM,?
Cc1ccc(S(=O)(=O)Nc2ncnc3sc(C)c(C)c23)cc1,i,i,i,?,i
N=c1ccn(Cc2ccccc2Cl)cc1,i,i,i,nt,?
N#Cc1ccsc1NC(=O)CCS(=O)(=O)c1ccccc1,i,14µM,i,i,i
CC(C)N(C(=O)[C@H]1CC(CC(=O)NCCC2=CCCCC2)C(=O)N2CCc3c([nH]c4ccccc34)[C@]12C)C(C)C (stereo partly specified),?,i,39.8µM,?,?
O=C(NNC(=O)c1cccnc1SCc1cccc([N+](=O)[O-])c1)c1ccc(F)cc1,?,i,?,?,i
O=C(NN=C1C2CC3CC(C2)CC1C3)c1ccncc1,i,i,i,i,i
Cc1ccc(Cc2c(C)nc3c(-c4ccccc4)c(C)[nH]n3c2=O)cc1,16µM,i,?,i,i
CCOc1ccc(S(=O)(=O)Nc2ccccc2C(=O)Nc2ccccc2N2CCOCC2)cc1,i,i,?,i,i[1.84 µM]
c1coc(-c2cnc3ccccc3n2)c1,nt,4µM,i,nt,nt
CCN1CCN(Cc2ccc(NC(=O)c3cc(NC(=O)c4cc5cccc(OC)c5o4)cc(OC)c3)cc2C(F)(F)F)CC1,8.91µM!,i,15.8µM,i,i
c1coc(CNc2ncnc3c2[nH]c2ccccc23)c1,nt,nt,nt,16µM,i
COC(=O)c1sc2cccc(F)c2c1S(=O)(=O)NCc1ccc(Cl)cc1,i,11µM,i,i,i
O=C1C=CC2(O[C@H](c3ccccc3)[C@@H](c3ccccc3)O2)[C@H](Sc2ccccc2O)C1,4µM,i,nt,?,i
Cn1c2ccccc2c2cc(C(=O)N3CCOc4ccc(C(C)(O)CCn5cccn5)cc4C3)ccc21 (stereo unspecified),nt,nt,i,nt,nt
Cc1ccc(CSCC(=O)N2CCN(c3cc(Cl)ccc3C)CC2)cc1,nt,i,nt,nt,i
Cc1nc(NCc2cnn(C)c2C)sc1-c1ccn(CC2COc3ccccc3O2)n1 (stereo unspecified),nt,nt,i,nt,nt
COc1ccc(CNC(=O)c2cc(S(=O)(=O)N3CCCCC3)ccc2Cl)cc1OC,i,i,i,16µM,i
CC[C@H](C(=O)[C@H](C)[C@H](O)[C@H](C)CCc1ccc(C)c(O)c1C(=O)O)[C@H]1O[C@](CC)([C@@H]2CC[C@@](O)(CC)[C@H](C)O2)C[C@H]1C,nt,nt,11.2µM,nt,nt
CCC(C(=O)NCCC(C)C)n1ccc2cc(S(=O)(=O)N3CCCCC3)ccc21 (stereo unspecified),i,i,i,13µM,i
CCN(CC)S(=O)(=O)c1cc(NC(=O)CSc2nc3c(cc2C#N)C(=O)CC(C)(C)C3)ccc1C,?,i,?,18.4µM,?
COc1ccc(OC)c(NC(=O)c2cccc(N3C(=O)C4C5C=CC(C6CC56)C4C3=O)c2)c1 (stereo unspecified),nt,i,14.1µM,i,i
O=S(=O)(c1ccccc1)c1nnn2c1nc(NC1CCN(Cc3ccccc3)CC1)c1cc(Cl)ccc12,i,i,i,6.5µM,?
SMILES,ATXN2 expr inh,Nrf2 activator,S2 tox,Nrf2 inh,A549 viability
COc1ccc(Cn2nnnc2CN2CCC(c3nc4ccccc4s3)CC2)cc1,i,i,i,23µM,i
Cc1ccccc1OCC(=O)N1N=C(c2cccnc2)CC1(O)C(F)(F)F (stereo unspecified),i,i,i,i,i
O=C(/C=C/c1ccoc1)c1ccccc1O,i,i,i,?,i
COc1cc(C2Oc3nc(SC)nnc3-c3ccccc3N2C(C)=O)cc(Cl)c1OC (stereo unspecified),i,i,i,i,i
COc1cc(F)c(S(=O)(=O)N2CCCN(S(=O)(=O)c3ccc(NC(C)=O)cc3)CC2)c(F)c1,nt,nt,nt,?,i
COCCCNC(=O)c1c(NC(=O)c2nc(S(C)(=O)=O)ncc2Cl)sc2c1CCCC2,i,i,i,i,i
COC(=O)CN(c1nc(C)c(Br)c(OC)n1)S(=O)(=O)c1ccccc1,nt,i,i,i,i
O=C(Cn1ccc2cc(S(=O)(=O)N3CCCCCC3)ccc21)NCCc1ccc(Cl)cc1,i,i,i,25.9µM,i
COC(=O)CNC(=O)c1cnn(-c2ncc3c(n2)-c2ccccc2CCC3)c1C1CC1,nt,nt,i,nt,nt
CCOC(=O)c1c(NC(C)=O)sc2c1CCC(C=O)=C2Sc1ccccc1,28µM,?,nt,21µM,?
